Among all 21,000 compounds or so, fewer than 10 showed an effect of 50% or more. The list is a sample of the results. Measured potencies and affinities stand elsewhere.
Each molecule was assayed on Acinetobacter baumannii. Details: Concentration 32 ug.mL-1; ASSAY_TEST Inhibition of Bacterial Growth; detection method Absorption (OD600); MEDIA CAMHB; plate type 384well; NBS; CORNING #3640; time 18 hr.

SMILES | Inhibition [%]
Cn1cc(NC(=O)c2cc(NC(=O)c3ccc(/C=C/c4cccc(F)c4)cc3)cn2C)cc1C(=O)NCCN1CCOCC1.O=C(O)C(F)(F)F | 5.74
